Counter-ions that a name gives are not always drawn.
What was measured:
[1] = system: S. cerevisiae SK1 pCDA2-eGFP (USY613), sporulating; assay: CDA2-GFP sporulation assay sensitivity score (z-score vs DMSO controls); higher = stronger inhibition of sporulation, active = hit call of the paper;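 further: active if sensitivity score above 5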
[2] = system: S. cerevisiae AD1-9 (efflux-pump deficient), vegetative growth in YPD; assay: growth sensitivity score (doubling time z-score vs DMSO controls); higher = slower growth, strongly negative scores also mark growth inhibition (complete suppression), active = hit call of the paper
Method in brief: (§1)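 Saccharomyces cerevisiae strains BY4741 and AD1-9 were seeded in rich medium in microtiter plates at an OD600 of 0.065. Compounds were added at a 1:100 dilution of DMSO stock. Optical density was read every 15 min for 24 hours on a Tecan GENios reader. Average doubling time was the time taken to reach a set generation point divided by generation number, and the growth sensitivity score was (compound mean − DMSO-control mean)/DMSO-control SD, using eight DMSO controls per experiment.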

[3] = system: S. cerevisiae BY4741 (wild-type), vegetative growth in YPD; assay: as above
Method in brief: as §1

| Structure (SMILES) | CDA2-GFP sporulation assay sensitivity score [1] | growth sensitivity score [2] | growth sensitivity score [3] |
| --- | --- | --- | --- |
| CCCc1c(OCCCCc2nnn[nH]2)ccc(C(C)=O)c1O (stock concentration (mM, diluted 1:100): 10) | -1.99 (inactive) | 5.49 (active) | 1.14 (inactive) |
| CC(C)/N=c1\cc2n(-c3ccc(Cl)cc3)c3ccccc3nc-2cc1Nc1ccc(Cl)cc1 [Clofazimine] (stock concentration (mM, diluted 1:100): 10) | 0.66 (inactive) | 108 (active) | 61.3 (active) |
| Cc1ncc([N+](=O)[O-])n1CC(O)CCl (stereo unspecified) [Ornidazole] (stock concentration (mM, diluted 1:100): 10) | -0.66 (inactive) | -0.62 (inactive) | -2.78 |
| O=C(CCCN1CC=C(n2c(=O)[nH]c3ccccc32)CC1)c1ccc(F)cc1 [Droperidol] (stock concentration (mM, diluted 1:100): 10) | 3.12 (inactive) | -1.57 (inactive) | -0.99 (inactive) |
| CC(=O)OCC(CCn1cnc2cnc(N)nc21)COC(C)=O [Famciclovir] (stock concentration (mM, diluted 1:100): 10) | 0.31 (inactive) | -0.2 (inactive) | -1.36 (inactive) |
| CC(C)[C@H]1CC[C@H](C(=O)N[C@H](Cc2ccccc2)C(=O)O)CC1 [Nateglinide] (stock concentration (mM, diluted 1:100): 10) | 0.06 (inactive) | 0.63 (inactive) | -0.35 (inactive) |
| CC(=O)[C@]1(O)Cc2c(O)c3c(c(O)c2[C@@H](O[C@H]2C[C@H](N)[C@H](O)[C@H](C)O2)C1)C(=O)c1ccccc1C3=O [Idarubicin hydrochloride] (stock concentration (mM, diluted 1:100): 9.3) | -0.06 (inactive) | 174 (active) | 128 (active) |

From the supplement of paper PMC3414501
